Source: PMC7862700, “An all-to-all approach to the identification of sequence-specific readers for epigenetic DNA modifications on cytosine”

How the values were obtained:
Assay in all cases: DAPPL (digital affinity profiling via proximity ligation, sequencing); 10 mM Tris-HCl pH 7.5, 50 mM NaCl, 1 mM DTT, 4% glycerol, room temperature, 30 min; GST-TFs on glutathione beads, 16-mer random dsDNA library, 0.1% formaldehyde crosslink after washing; high values mean tight binding
FEV = biological target: T1, FEV (Homo sapiens, UniProt Q99581 1-238); conditions: protein: recombinant; tags: N-terminal GST; dsDNA, one strand shown
T1 sequence: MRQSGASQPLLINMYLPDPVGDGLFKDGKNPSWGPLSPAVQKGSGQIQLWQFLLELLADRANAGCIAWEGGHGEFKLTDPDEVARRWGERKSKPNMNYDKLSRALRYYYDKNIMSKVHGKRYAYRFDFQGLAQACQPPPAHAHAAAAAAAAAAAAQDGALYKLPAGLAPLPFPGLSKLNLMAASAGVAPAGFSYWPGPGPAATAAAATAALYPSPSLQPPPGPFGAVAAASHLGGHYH
How it was run: (§1)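 Binding signal is each hexamer's read frequency for a factor divided by its frequency in the tag-only sample. The factors were GST-fused human transcription factors from yeast, captured on glutathione beads, DNA-barcoded and pooled with that sample. Pools were incubated with 200 nmole of a random double-stranded 16-mer DNA library in Tris/NaCl/DTT/glycerol buffer at room temperature for 30 min, then washed, crosslinked with 0.1% formaldehyde, proximity-ligated with BsaI/T4 ligase (1 h, 37 °C), PCR-amplified and sequenced on an Illumina NextSeq500.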

ETV5 = ETV5 (Homo sapiens, UniProt P41161 1-510); conditions: protein: recombinant; tags: N-terminal GST; dsDNA, one strand shown
How it was run: as §1

HSF1 = HSF1 (Homo sapiens, UniProt Q00613 1-529); conditions: protein: recombinant; tags: N-terminal GST; chain copies: 3; dsDNA, one strand shown
How it was run: as §1

SPIC = biological target: T2, SPIC (Homo sapiens, UniProt Q8N5J4 1-248); conditions: protein: recombinant; tags: N-terminal GST; dsDNA, one strand shown
T2 sequence: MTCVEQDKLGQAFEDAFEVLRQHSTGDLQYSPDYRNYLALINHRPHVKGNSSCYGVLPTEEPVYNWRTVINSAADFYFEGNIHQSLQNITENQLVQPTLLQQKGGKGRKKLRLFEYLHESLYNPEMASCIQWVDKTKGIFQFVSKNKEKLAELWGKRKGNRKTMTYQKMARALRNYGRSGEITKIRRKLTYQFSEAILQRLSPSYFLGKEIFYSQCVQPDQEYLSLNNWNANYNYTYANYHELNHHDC
How it was run: as §1

ELF4 = ELF4 (Homo sapiens, UniProt Q99607 1-663); conditions: protein: recombinant; tags: N-terminal GST; dsDNA, one strand shown
How it was run: as §1

ELK4 = biological target: T3, ELK4 (Homo sapiens, UniProt P28324-2 1-405); conditions: protein: recombinant; tags: N-terminal GST; dsDNA, one strand shown
T3 sequence: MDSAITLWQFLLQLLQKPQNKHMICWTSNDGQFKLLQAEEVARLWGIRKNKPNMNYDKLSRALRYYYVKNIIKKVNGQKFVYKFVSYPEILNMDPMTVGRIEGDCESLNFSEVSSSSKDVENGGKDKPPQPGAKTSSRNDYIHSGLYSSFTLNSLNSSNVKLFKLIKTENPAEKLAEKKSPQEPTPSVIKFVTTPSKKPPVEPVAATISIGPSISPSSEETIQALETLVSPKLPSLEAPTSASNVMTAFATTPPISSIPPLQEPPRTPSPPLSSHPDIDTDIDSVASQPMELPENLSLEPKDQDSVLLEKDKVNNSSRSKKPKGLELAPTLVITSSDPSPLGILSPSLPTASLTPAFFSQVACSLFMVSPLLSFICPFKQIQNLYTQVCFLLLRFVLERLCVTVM
How it was run: as §1

ETV2 = biological target: T4, ETV2 (Homo sapiens, UniProt O00321 1-342); conditions: protein: recombinant; tags: N-terminal GST; dsDNA, one strand shown
T4 sequence: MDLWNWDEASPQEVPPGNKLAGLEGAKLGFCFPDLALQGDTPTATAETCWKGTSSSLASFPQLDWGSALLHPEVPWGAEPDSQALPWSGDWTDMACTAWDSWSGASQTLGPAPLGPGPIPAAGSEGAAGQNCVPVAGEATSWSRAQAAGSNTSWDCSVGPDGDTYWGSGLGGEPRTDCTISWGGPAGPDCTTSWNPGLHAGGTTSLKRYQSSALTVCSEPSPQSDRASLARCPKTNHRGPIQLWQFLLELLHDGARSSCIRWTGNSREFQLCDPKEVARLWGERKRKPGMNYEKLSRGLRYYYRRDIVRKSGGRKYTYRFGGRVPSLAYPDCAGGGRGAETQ
How it was run: as §1

ELF3 = biological target: T5, ELF3 (Homo sapiens, UniProt P78545 1-371); conditions: protein: recombinant; tags: N-terminal GST; dsDNA, one strand shown
T5 sequence: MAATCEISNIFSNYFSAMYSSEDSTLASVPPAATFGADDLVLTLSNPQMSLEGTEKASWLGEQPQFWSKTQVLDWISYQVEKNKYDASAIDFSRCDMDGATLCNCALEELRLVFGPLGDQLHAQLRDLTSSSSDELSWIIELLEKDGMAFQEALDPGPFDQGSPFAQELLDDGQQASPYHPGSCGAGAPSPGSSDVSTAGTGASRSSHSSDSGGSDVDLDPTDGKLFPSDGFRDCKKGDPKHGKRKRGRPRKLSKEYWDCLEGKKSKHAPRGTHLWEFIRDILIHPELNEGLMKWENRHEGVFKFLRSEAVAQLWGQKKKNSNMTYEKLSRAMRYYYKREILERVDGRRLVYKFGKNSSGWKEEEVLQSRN
How it was run: as §1

CRX = CRX (Homo sapiens, UniProt O43186 1-299); conditions: protein: recombinant; tags: N-terminal GST; dsDNA, one strand shown
How it was run: as §1

ETV1 = ETV1 (Homo sapiens, UniProt P50549 1-477); conditions: protein: recombinant; tags: N-terminal GST; dsDNA, one strand shown
How it was run: as §1

ERF = biological target: T6, ERF (Homo sapiens, UniProt P50548 1-548); conditions: protein: recombinant; tags: N-terminal GST; dsDNA, one strand shown
T6 sequence: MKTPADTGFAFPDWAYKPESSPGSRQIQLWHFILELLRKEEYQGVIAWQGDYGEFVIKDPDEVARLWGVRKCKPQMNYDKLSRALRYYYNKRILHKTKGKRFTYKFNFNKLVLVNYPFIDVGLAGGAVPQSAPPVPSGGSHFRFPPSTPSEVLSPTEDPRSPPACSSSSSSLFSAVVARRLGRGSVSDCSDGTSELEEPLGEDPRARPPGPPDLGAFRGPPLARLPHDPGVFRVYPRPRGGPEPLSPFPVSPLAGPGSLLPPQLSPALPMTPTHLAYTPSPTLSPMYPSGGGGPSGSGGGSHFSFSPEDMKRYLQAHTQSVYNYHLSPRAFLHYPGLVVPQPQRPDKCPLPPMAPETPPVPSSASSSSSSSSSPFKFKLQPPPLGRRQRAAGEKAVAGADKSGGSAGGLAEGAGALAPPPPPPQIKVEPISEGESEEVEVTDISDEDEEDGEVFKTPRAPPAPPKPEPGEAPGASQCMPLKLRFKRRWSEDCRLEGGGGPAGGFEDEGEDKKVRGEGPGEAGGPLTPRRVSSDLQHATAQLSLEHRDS
How it was run: as §1

ETV3L = biological target: T7, ETV3L (Homo sapiens, UniProt Q6ZN32 1-361); conditions: protein: recombinant; tags: N-terminal GST; dsDNA, one strand shown
T7 sequence: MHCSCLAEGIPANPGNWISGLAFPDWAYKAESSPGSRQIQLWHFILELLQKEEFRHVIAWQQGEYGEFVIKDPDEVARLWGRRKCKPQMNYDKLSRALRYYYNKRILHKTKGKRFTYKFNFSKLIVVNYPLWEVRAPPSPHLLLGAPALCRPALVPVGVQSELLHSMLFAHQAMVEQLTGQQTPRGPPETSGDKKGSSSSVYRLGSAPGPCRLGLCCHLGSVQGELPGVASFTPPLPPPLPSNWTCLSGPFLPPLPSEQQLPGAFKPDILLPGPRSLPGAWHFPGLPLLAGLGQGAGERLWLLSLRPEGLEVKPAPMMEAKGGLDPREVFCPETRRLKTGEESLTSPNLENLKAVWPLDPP
How it was run: as §1

ETS2 = biological target: T8, ETS2 (Homo sapiens, UniProt P15036 1-469); conditions: protein: recombinant; tags: N-terminal GST; dsDNA, one strand shown
T8 sequence: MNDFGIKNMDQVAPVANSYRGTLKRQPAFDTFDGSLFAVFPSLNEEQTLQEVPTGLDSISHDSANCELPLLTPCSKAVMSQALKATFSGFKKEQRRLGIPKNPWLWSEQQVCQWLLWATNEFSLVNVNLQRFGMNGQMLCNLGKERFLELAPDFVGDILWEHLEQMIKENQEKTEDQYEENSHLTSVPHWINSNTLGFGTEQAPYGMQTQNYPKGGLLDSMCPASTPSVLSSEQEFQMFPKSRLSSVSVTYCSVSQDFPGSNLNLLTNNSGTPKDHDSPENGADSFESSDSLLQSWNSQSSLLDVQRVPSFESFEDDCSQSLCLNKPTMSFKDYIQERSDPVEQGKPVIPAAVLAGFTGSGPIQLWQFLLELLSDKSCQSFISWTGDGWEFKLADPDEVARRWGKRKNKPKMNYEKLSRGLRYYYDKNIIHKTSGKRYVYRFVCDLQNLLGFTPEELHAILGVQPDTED
How it was run: as §1

SPDEF = biological target: T9, SPDEF (Homo sapiens, UniProt O95238 1-335); conditions: protein: recombinant; tags: N-terminal GST; dsDNA, one strand shown
T9 sequence: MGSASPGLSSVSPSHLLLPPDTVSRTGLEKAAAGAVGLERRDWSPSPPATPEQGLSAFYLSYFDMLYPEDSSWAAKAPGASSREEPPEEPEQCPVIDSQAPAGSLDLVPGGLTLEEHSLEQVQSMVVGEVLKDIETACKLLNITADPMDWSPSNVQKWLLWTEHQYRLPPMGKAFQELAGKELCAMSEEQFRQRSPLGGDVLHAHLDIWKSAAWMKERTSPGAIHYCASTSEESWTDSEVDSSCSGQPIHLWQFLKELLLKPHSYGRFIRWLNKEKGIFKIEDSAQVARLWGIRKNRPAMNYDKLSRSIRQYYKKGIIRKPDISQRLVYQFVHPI
How it was run: as §1

ETV7 = biological target: T10, ETV7 (Homo sapiens, UniProt Q9Y603 1-341); conditions: protein: recombinant; tags: N-terminal GST; dsDNA, one strand shown
T10 sequence: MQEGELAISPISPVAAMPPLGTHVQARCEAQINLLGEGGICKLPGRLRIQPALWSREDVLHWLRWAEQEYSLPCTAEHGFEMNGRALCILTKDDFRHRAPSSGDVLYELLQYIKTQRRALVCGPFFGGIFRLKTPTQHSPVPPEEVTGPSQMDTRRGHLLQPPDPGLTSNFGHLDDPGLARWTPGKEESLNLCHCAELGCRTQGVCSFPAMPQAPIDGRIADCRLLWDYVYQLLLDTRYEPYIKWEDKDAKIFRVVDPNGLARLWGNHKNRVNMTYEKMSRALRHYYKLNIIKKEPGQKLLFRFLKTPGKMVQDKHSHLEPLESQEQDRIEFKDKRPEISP
How it was run: as §1

ELF5 = biological target: T11, ELF5 (Homo sapiens, UniProt Q9UKW6-2 1-255); conditions: protein: recombinant; tags: N-terminal GST; dsDNA, one strand shown
T11 sequence: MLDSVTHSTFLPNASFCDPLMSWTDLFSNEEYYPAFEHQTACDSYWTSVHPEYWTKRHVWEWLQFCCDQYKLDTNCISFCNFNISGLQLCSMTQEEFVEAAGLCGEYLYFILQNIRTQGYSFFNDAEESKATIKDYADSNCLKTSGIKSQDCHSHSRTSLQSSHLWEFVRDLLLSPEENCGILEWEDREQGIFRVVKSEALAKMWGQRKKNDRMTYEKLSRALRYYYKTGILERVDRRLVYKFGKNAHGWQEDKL
How it was run: as §1

ETV3 = biological target: T12, ETV3 (Homo sapiens, UniProt P41162-2 1-143); conditions: protein: recombinant; tags: N-terminal GST; dsDNA, one strand shown
T12 sequence: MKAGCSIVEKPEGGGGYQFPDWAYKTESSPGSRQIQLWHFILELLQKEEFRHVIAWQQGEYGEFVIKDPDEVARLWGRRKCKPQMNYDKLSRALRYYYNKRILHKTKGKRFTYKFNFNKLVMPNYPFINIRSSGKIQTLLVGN
How it was run: as §1

ETV6 = ETV6 (Homo sapiens, UniProt P41212 1-452); conditions: protein: recombinant; tags: N-terminal GST; dsDNA, one strand shown
How it was run: as §1

Sequence of ETV5 (P41161 whole entry): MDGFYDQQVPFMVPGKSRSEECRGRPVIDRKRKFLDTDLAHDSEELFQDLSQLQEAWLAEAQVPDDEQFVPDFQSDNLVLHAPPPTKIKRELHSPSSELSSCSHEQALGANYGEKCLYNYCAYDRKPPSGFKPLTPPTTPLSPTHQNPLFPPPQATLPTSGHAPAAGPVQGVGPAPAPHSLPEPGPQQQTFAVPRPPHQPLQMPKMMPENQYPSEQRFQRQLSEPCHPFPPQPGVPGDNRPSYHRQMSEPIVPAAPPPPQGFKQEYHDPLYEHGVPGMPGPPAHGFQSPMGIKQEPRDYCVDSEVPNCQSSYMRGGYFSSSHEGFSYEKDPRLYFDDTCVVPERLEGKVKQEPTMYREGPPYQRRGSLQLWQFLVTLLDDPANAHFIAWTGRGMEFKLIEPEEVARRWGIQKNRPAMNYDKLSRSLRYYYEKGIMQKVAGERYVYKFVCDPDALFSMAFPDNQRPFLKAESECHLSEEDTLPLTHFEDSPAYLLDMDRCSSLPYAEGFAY
Sequence of ETV1 (P50549 whole entry): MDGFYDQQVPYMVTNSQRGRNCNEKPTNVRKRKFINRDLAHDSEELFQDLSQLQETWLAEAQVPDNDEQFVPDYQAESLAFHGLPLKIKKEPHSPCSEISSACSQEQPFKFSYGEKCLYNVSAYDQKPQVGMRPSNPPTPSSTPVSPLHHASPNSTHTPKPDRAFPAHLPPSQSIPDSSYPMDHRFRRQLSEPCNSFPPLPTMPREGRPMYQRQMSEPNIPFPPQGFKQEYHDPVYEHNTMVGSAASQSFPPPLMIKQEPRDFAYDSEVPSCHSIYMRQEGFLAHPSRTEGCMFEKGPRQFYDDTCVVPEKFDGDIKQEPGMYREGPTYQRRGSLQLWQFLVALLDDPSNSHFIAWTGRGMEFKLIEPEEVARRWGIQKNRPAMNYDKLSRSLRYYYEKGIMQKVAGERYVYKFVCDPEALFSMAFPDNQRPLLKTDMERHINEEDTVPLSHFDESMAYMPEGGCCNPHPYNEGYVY
Sequence of CRX (O43186 whole entry): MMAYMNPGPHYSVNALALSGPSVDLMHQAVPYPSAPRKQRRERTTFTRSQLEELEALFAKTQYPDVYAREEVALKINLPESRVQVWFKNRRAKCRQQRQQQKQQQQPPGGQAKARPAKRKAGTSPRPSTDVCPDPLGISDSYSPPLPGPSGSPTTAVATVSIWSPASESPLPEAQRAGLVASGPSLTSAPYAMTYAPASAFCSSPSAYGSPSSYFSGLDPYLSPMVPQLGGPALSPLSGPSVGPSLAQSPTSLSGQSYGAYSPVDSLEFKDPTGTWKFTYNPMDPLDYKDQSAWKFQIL
Sequence of ELF4 (Q99607 whole entry): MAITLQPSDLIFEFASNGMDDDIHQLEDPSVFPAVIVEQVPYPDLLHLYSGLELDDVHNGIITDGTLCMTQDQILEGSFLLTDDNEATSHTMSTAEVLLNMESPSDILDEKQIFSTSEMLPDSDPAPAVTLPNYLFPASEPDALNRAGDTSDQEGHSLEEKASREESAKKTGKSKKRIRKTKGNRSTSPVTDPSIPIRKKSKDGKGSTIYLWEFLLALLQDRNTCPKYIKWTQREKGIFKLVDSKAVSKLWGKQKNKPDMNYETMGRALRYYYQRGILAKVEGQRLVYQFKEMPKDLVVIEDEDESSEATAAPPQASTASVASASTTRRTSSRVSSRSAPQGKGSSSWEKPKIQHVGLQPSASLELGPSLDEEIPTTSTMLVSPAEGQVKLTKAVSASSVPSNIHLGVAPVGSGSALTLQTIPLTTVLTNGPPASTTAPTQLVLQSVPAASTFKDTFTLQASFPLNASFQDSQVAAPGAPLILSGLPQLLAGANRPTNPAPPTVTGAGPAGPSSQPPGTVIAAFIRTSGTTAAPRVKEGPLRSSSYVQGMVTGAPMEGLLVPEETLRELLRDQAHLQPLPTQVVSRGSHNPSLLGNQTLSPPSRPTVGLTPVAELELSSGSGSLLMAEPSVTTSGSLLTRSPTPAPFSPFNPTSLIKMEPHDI
Sequence of HSF1 (Q00613 whole entry): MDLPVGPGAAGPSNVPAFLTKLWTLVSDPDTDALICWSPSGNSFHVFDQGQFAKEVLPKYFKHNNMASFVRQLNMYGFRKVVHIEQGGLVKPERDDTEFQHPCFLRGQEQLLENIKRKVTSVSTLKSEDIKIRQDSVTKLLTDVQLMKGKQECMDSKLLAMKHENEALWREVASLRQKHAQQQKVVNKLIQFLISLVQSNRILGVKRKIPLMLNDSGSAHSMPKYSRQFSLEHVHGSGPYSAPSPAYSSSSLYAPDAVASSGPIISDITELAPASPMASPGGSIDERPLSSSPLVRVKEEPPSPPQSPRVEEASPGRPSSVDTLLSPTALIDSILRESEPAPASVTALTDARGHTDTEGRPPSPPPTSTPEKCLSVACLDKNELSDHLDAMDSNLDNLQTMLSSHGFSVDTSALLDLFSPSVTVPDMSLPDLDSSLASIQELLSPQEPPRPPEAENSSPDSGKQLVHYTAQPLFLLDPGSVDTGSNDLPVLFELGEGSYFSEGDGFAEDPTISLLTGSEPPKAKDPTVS
Sequence of ETV6 (P41212 whole entry): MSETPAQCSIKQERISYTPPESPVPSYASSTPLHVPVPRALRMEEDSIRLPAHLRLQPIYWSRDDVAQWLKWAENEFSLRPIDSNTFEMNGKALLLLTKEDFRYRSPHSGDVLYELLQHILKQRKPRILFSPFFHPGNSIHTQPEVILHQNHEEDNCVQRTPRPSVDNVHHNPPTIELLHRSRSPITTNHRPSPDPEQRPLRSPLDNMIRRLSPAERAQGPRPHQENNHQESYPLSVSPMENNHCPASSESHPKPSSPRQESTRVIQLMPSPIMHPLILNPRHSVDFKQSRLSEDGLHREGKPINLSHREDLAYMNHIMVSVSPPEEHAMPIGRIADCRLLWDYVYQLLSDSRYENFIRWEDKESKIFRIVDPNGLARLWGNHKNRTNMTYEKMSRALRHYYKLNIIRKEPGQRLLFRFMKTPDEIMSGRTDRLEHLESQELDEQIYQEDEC

Sequence: TGCACT
- binding signal (FEV): 1.51 fold enrichment (6-mer frequency, TF over GST control)
- binding signal (ETV5): 1.37 fold enrichment (6-mer frequency, TF over GST control)
- binding signal (HSF1): 1.02 fold enrichment (6-mer frequency, TF over GST control)
- binding signal (SPIC): 1.33 fold enrichment (6-mer frequency, TF over GST control)
- binding signal (ELF4): 1.33 fold enrichment (6-mer frequency, TF over GST control)
- binding signal (ELK4): 1.31 fold enrichment (6-mer frequency, TF over GST control)
- binding signal (ETV2): 1.46 fold enrichment (6-mer frequency, TF over GST control)
- binding signal (ELF3): 1.55 fold enrichment (6-mer frequency, TF over GST control)
- binding signal (CRX): 1.06 fold enrichment (6-mer frequency, TF over GST control)
- binding signal (ETV1): 1.33 fold enrichment (6-mer frequency, TF over GST control)
- binding signal (ERF): 1.28 fold enrichment (6-mer frequency, TF over GST control)
- binding signal (ETV3L): 1.34 fold enrichment (6-mer frequency, TF over GST control)
- binding signal (ETS2): 1.32 fold enrichment (6-mer frequency, TF over GST control)
- binding signal (SPDEF): 1.4 fold enrichment (6-mer frequency, TF over GST control)
- binding signal (ETV7): 1.42 fold enrichment (6-mer frequency, TF over GST control)
- binding signal (ELF5): 1.29 fold enrichment (6-mer frequency, TF over GST control)
- binding signal (ETV3): 1.35 fold enrichment (6-mer frequency, TF over GST control)
- binding signal (ETV6): 1.41 fold enrichment (6-mer frequency, TF over GST control)
